Results as given in patent US5487994, “Insertion and deletion mutants of FokI restriction endonuclease” (The Johns Hopkins University).

B1: hemi-methylated substrate (GGATG strand) (dsDNA)
DNA 1: CTAGAGTCAGAATTCGAAGACTTGCCGGATGATCTGCAGGCCAGCTGTGGCGTCTAAATTGA
DNA 2: AGCTTCAATTTAGACGCCACAGCTGGCCTGCAGATCATCCGGCAAGTCTTCGAATTCTGACT
modifications: N6-methyladenine in GGATG strand of FokI site
B2: fully methylated substrate (dsDNA)
DNA 1: B1 DNA 1
DNA 2: B1 DNA 2
modifications: N6-methyladenine in both strands of FokI site
B3: hemi-methylated substrate (CATCC strand) (dsDNA)
DNA 1: B1 DNA 1
DNA 2: B1 DNA 2
modifications: N6-methyladenine in CATCC strand of FokI site

These binders were tested against FokI endonuclease wild-type (Flavobacterium okeanokoites, UniProt P14870 P14870:2-579) (assay: filter; with poly(dI-dC), 1 mM EDTA, 22 C). Conditions: tags: expressed in E. coli RR1 from pRRSfokIR; label: 32P.
Chain of FokI endonuclease wild-type (P14870 2-579, one chain of several): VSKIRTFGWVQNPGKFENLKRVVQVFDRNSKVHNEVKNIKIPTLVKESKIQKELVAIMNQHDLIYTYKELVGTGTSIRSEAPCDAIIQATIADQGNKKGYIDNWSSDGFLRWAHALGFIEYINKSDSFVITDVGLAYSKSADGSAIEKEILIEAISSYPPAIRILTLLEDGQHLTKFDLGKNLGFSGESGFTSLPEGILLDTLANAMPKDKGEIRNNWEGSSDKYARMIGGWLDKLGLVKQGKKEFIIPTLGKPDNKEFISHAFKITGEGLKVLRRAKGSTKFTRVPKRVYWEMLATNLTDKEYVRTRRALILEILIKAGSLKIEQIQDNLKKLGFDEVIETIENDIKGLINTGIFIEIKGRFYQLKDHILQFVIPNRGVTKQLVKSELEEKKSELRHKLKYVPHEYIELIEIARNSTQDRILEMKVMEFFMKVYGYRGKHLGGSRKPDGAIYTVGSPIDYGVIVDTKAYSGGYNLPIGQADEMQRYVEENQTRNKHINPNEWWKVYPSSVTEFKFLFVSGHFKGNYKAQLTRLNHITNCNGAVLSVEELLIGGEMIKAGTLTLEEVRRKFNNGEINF
Procedure: The filter binding assays were performed in duplicate using *Fok*I or mutant enzymes and the four different synthetic substrates, SEQ ID NO:12, SEQ ID NO:13, hemi-methylated oligonucleotide of SEQ ID NO:12 and hemi-methylated oligonucleotide of SEQ ID NO:13. Nine different concentrations for each of the enzymes were made by serial dilutions ([…], 2000, 667, 222, 74.1, 24.7, 8.23, 2.74 and 0.914 nM). The enzymes were mixed with 40 nM of each labelled substrate along with 50 μg/ml p(dI-dC) and 50 μg/ml BSA in 50 μl of buffer A[10 mM Tris. phosphate (pH 8.0), 7 mM 2-mercaptoethanol, 1 mM EDTA, 50 mM NaCl, and 10% (vol/vol) glycerol]. The samples were incubated at 22° C. for 1 hr and then loaded on to nitrocellulose filters. The filters were washed twice with 0.5 ml of buffer A, dried and counted using the scintillation counter.
Why does the four amino-acid residue insertions enable the mutant enzymes to cleave hemi-methylated DNA and not the larger inserts? The four codon insertions could increase the affinity of the mutants for the hemi-methylated DNA. The binding affinities of wild-type enzyme and both four codon insertion mutants were compared by filter binding assays using the synthetic oligonucleotide substrates (FIGS. 9A, 9B and 9C). The binding affinities were measured in the presence of non-specific DNA, poly dI-dC.

Binder | binding signal
B1 | ~100 fold less efficient than unmethylated
B2 | ~100 fold less efficient than unmethylated
B3 | ~100 fold less efficient than unmethylated
